According to PubChem BioAssay AID1159580 (chemical genetic matrix, 2015):
“And” between values parts separate entries of the source, which are not always exact repeats. Equal entries are not always repeated. The whole screen tested about 5,500 compounds, of which about 2,000 (36%) were called active. Inconclusive results (about 18%) are left out. No stated cut-off is given here; in the data, active means normalized growth mostly below about 0.91 (no sharp cut-off); inconclusive means no clear call, values can overlap the other calls; inactive means mostly above about 0.92. This is one part of the list.

Assay: chemical genetic growth profiling, strain panel (AID 1159580);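 further: tested at 20 µM; growth read once vehicle control cultures reached saturation at 30 °C; 1 = growth at the plate median or of vehicle wells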
Details: S. cerevisiae deletion strains, growth OD

Measured: normalized growth

O=C(N[C@@H](CO)[C@H](O)c1ccc([N+](=O)[O-])cc1)C(Cl)Cl
inactive: locus YAL013W, strain DEP1, stronger effect = lower value 1 | locus YAL021C, strain ccr4, stronger effect = lower value 1.01 | locus YAL026C, strain drs2, stronger effect = lower value 1.03 | locus YAL030W, strain snc1, stronger effect = lower value 0.999 | locus YBL061C, strain skt5, stronger effect = lower value 0.995 | locus YBR009C, strain hhf1, stronger effect = lower value 1.03 | locus YBR021W, strain FUR4, stronger effect = lower value 1.03 | locus YBR023C, strain chs3, stronger effect = lower value 1.02 | locus YBR171W, strain sec66, stronger effect = lower value 1.02 | locus YBR229C, strain ROT2, stronger effect = lower value 1 | locus YBR231C, strain swc5, stronger effect = lower value 1.01 | locus YBR279W, strain paf1, stronger effect = lower value 1.02 | locus YCL011C, strain gbp2, stronger effect = lower value 1.02 | locus YCL016C, strain dcc1, stronger effect = lower value 1.02 | locus YCL029C, strain bik1, stronger effect = lower value 1.03 | locus YCL061C, strain MRC1, stronger effect = lower value 0.998 | locus YCL069W, strain vba3, stronger effect = lower value 1.02 | locus YCR088W, strain abp1, stronger effect = lower value 1.02 | locus YDL005C, strain med2, stronger effect = lower value 1 | locus YDL035C, strain GPR1, stronger effect = lower value 0.997 | locus YDL040C, strain nat1, stronger effect = lower value 1.01 | locus YDL074C, strain BRE1, stronger effect = lower value 1.03 | locus YDL101C, strain DUN1, stronger effect = lower value 1.01 | locus YDL134C, strain PPH21, stronger effect = lower value 1 | locus YDL185W, strain tfp1, stronger effect = lower value 1.01 | locus YDL192W, strain arf1, stronger effect = lower value 1.01 | locus YDR001C, strain nth1, stronger effect = lower value 1.02 | locus YDR069C, strain doa4, stronger effect = lower value 1.02 | locus YDR101C, strain arx1, stronger effect = lower value 1.01 | locus YDR137W, strain rgp1, stronger effect = lower value 1.03 | locus YDR150W, strain NUM1, stronger effect = lower value 0.997 | locus YDR159W, strain sac3, stronger effect = lower value 0.982 | locus YDR162C, strain NBP2, stronger effect = lower value 1 | locus YDR195W, strain ref2 1.09 | locus YDR297W, strain sur2, stronger effect = lower value 1.02 | locus YDR318W, strain mcm21, stronger effect = lower value 1.01 | locus YDR334W, strain swr1, stronger effect = lower value 1 | locus YDR335W, strain msn5, stronger effect = lower value 1.01 | locus YDR388W, stronger effect = lower value 1.01 | locus YDR392W, strain spt3, stronger effect = lower value 0.981 | locus YDR502C, strain sam2, stronger effect = lower value 1.01 | locus YEL003W, strain gim4, stronger effect = lower value 1.01 | locus YEL037C, strain rad23, stronger effect = lower value 1.01 | locus YEL061C, strain CIN8 (second series), stronger effect = lower value 1.02 | locus YEL061C, strain CIN8, stronger effect = lower value 0.996 | locus YER015W, strain faa2, stronger effect = lower value 1.02 | locus YER016W, strain bim1, stronger effect = lower value 1.01 | locus YER110C, stronger effect = lower value 1.01 | locus YER111C, strain swi4, stronger effect = lower value 1.02 | locus YER155C, strain BEM2 (second series), stronger effect = lower value 0.993 | locus YER155C, strain BEM2, stronger effect = lower value 1 | locus YER167W, strain BCK2, stronger effect = lower value 0.987 | locus YFR010W, strain ubp6, stronger effect = lower value 1.02 | locus YGL078C, strain dbp3, stronger effect = lower value 1 | locus YGL086W, strain mad1, stronger effect = lower value 0.994 | locus YGL167C, strain pmr1, stronger effect = lower value 1.01 | locus YGL173C, strain kem1, stronger effect = lower value 1.03 | locus YGL227W, strain vid30, stronger effect = lower value 1.04 | locus YGL240W, strain doc1, stronger effect = lower value 0.983 | locus YGL248W, strain PDE1, stronger effect = lower value 0.998 | locus YGL253W, strain hxk2, stronger effect = lower value 1.03 | locus YGR078C, strain PAC10, stronger effect = lower value 1.02 | locus YGR135W, strain pre9, stronger effect = lower value 1.01 | locus YGR229C, strain SMI1, stronger effect = lower value 0.994 | locus YGR252W, strain gcn5, stronger effect = lower value 0.947 | locus YHR013C, strain ard1, stronger effect = lower value 1.01 | locus YHR027C, strain rpn1, stronger effect = lower value 1.02 | locus YHR030C, strain SLT2, stronger effect = lower value 0.998 and 0.975 | locus YHR079C, strain IRE1 (second series), stronger effect = lower value 1.02 | locus YHR079C, strain IRE1, stronger effect = lower value 1 | locus YHR094C, strain hxt1, stronger effect = lower value 1.01 | locus YHR129C, strain ARP1, stronger effect = lower value 1.01 | locus YHR142W, strain chs7, stronger effect = lower value 1.05 | locus YHR200W, strain rpn10, stronger effect = lower value 1.01 | locus YIL066C, strain RNR3, stronger effect = lower value 1.01 | locus YIL073C, strain SPO22, stronger effect = lower value 0.964 | locus YIL125W, strain kgd1, stronger effect = lower value 0.998 | locus YIR030C, strain dcg1, stronger effect = lower value 1.01 | locus YJL092W, strain hpr5, stronger effect = lower value 1.02 | locus YJL095W, strain BCK1 (second series), stronger effect = lower value 1.02 | locus YJL095W, strain BCK1, stronger effect = lower value 1.04 and 0.945 | locus YJL115W, strain asf1, stronger effect = lower value 1.01 | locus YJL129C, strain trk1, stronger effect = lower value 1.01 | locus YJL134W, strain LCB3, stronger effect = lower value 1 | locus YJL154C, strain vps35, stronger effect = lower value 1.03 | locus YJL164C, strain tpk1, stronger effect = lower value 1.03 | locus YJL166W, strain qcr8, stronger effect = lower value 1.02 | locus YJL168C, strain set2, stronger effect = lower value 1.01 | locus YJL187C, strain SWE1 (second series), stronger effect = lower value 1.02 | locus YJR043C, strain POL32, stronger effect = lower value 1.03 | locus YJR066W, strain TOR1, stronger effect = lower value 0.962
